Source: PubChem BioAssay
Only some compounds are listed: those with a hit (about 1.7% of all), similar ones and a draw of the others.
HEK293 tox: cytotoxicity counter-screen for GLP-1 receptor inverse agonists; Potency, µM (titrated, usually from 38.3 µM), hits mostly inhibitors; HEK293 cAMP-luciferase reporter cells, luminescence, 24 h; 0.13% of 410,000 active;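 further: loss of luciferase light is scored as toxicity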
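Cells in DMEM/10% Nu serum/1% pen-strep, 1536-well format. Pre-incubated 12 h, dosed with 23 nL compound, incubated a further 24 h. Luciferase detection, 12 min at room temp, luminescence.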
GLP-1R agonist: GLP-1 receptor (human) agonism | P43220 | HEK293 GLP-1R CRE-luciferase, luminescence, 4-6 h; cells express a hypersensitive GLP-1R form | Potency, µM (doses to about 45.6 µM), actives largely listed as activators | 0.007% of 380,000 active
PTHR1 agonist: agonists of human PTHR1 parathyroid hormone receptor; Q03431; HEK293 GP2 PTHR1 cells, GloSensor cAMP luminescence, 1 h; Potency, µM (top dose mostly 115 µM), most hits filed as activators; 0.075% of 410,000 active; AID 743266; further: nearly all actives have a fitted effect of over 55% in size
Target sequence (Q03431 whole entry, looked up): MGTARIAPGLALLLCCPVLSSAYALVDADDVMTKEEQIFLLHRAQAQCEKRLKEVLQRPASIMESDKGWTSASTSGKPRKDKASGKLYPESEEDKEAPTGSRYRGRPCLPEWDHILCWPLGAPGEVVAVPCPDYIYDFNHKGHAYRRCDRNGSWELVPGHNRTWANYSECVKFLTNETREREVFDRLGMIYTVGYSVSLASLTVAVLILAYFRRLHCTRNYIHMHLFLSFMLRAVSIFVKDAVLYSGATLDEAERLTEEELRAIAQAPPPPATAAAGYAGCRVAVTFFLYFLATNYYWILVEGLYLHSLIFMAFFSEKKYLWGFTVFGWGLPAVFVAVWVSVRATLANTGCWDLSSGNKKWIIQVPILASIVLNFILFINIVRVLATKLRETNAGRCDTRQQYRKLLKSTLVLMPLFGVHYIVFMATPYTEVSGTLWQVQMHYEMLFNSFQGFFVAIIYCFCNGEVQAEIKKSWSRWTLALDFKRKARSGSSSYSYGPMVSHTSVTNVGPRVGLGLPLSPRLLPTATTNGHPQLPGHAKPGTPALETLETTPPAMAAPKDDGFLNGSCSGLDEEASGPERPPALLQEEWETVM
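HEK-293-derived GP2 cells expressing PTHR1 and a GloSensor cAMP reporter, 3,000/well, plated overnight, given luciferin plus IBMX (each 0.5 mM as added) for 1 h at 37 °C, then compound for 1 h at 37 °C. Luminescence was read after 15 min at room temperature.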
GLP-1R inv ag: inverse agonists of human GLP-1 receptor. P43220. HEK293 GLP-1R CRE-luciferase, luminescence, 24 h; GLP-1R form is constitutively active. Potency, µM (highest dose often 38.3 µM), most hits filed as inhibitors. 1.6% of 410,000 active. AID 624417; further: nearly all actives have a fitted effect of over 55% in size
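Inverse agonism was detected as reduced cAMP-driven luciferase luminescence after 24 h compound treatment. The cells were HEK293 clones expressing constitutively active human GLP-1R with the reporter. Reporter-only and GPR119 cell lines served as counterscreen controls.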
Large screens that a line does not name were inactive. The call rests on the fitted dose curve; in most records, active means well fitted curve in the direction sought with a large enough effect; inconclusive means small, poorly fitted or top-dose-only effect, or another doubt; inactive means no such curve, though single readings can be large; an effect the other way counts as inactive or inconclusive.

O=C(CSc1cn(CC(=O)N2CCCC2)c2ccccc12)Nc1cc(C(F)(F)F)ccc1Cl	GLP-1R inv ag inconclusive (no result: GLP-1R agonist)
O=[N+]([O-])c1cccc(C=NN=C2c3ccccc3-c3ccccc32)c1	none
COc1cc(/C=N/Nc2nc(Nc3ccccc3)nc(N3CCOCC3)n2)ccc1OC(=O)c1ccco1	GLP-1R inv ag 4.5µM
CCOC(=O)c1cc(C)n(CC2CCC(C(=O)Nc3cc(OC)cc(OC)c3)CC2)c1C (centres undefined)	GLP-1R inv ag inconclusive (no result: GLP-1R agonist)
CCN(CC)CCCNC(=O)C(C)Sc1nc(-c2ccccc2)cc(C(F)(F)F)n1 (centres undefined)	GLP-1R inv ag 2.8µM
COc1ccccc1Cc1c(C2CCCCC2)nc2ccc(Cl)cn12	HEK293 tox inconclusive, GLP-1R inv ag 3.5µM
CCC(=O)C(Cc1ccccc1)(Cc1ccccc1)CC(C)N(C)C (centres undefined)	none (no result: HEK293 tox, PTHR1 agonist, GLP-1R inv ag)
CCN(CC)c1ccc(NC(=O)CN2CCN(CC(=O)Nc3ccc(OC)cc3)CC2)cc1	none
COc1ccnc(CSC(N)=Nc2cccc(C(F)(F)F)c2)c1	GLP-1R inv ag 11.2µM
Cc1cc(C)nc(N/N=C/C=C/c2ccccc2)n1	HEK293 tox 11.2µM, GLP-1R inv ag inconclusive
COC(=O)NCC(c1ccco1)N1CCN(c2ccc(F)cc2)CC1 (centres undefined)	none
Cc1ccc(C(C)C)c(OCC(=O)N2CCC(c3nc4ccccc4o3)CC2)c1	GLP-1R inv ag inconclusive (no result: GLP-1R agonist)
COc1ccc(CNC(=O)c2ccc(CSc3nc4ccncc4n3Cc3ccccc3F)cc2)cc1	GLP-1R inv ag inconclusive (no result: GLP-1R agonist)
CC(C)CCn1c(-c2nonc2N)nc2ccccc21	GLP-1R inv ag 2.2µM
O=C(Nc1ccccc1C(F)(F)F)c1noc2c1CCCCC2	GLP-1R inv ag inconclusive (no result: GLP-1R agonist)
C[C@]12C=CC(=O)C=C1[C@@H](F)C[C@@H]1[C@@H]2[C@@H](O)C[C@@]2(C)[C@H]1CC[C@]2(O)C(=O)CO	none (no result: HEK293 tox, PTHR1 agonist, GLP-1R inv ag)
[O-][n+]1ccccc1SCc1ccccc1	none
COc1ccc(/C=N/Nc2nc(Nc3ccccc3)nc(N3CCCCC3)n2)c(OC)c1	HEK293 tox 5µM, GLP-1R inv ag inconclusive
O=C(c1cccc(Cl)c1)N1CCC(=O)N(C(COCc2cccc(Cl)c2)Cc2ccccc2)CC1 (centres undefined)	none
CN(C)c1ccc(NC(=O)Cn2cc(S(=O)(=O)Cc3ccccc3Cl)c3ccccc32)cc1	GLP-1R inv ag inconclusive (no result: GLP-1R agonist)
CCOC(=O)c1c(C)[nH]c(C)c1S(=O)(=O)N1CCCC(C(=O)N2CCN(c3cc(C)ccc3C)CC2)C1 (centres undefined)	GLP-1R inv ag inconclusive (no result: GLP-1R agonist)
CCOC(=O)C1(CCCc2ccccc2)CCN(Cc2nccn2CC)CC1	HEK293 tox 13µM, GLP-1R inv ag 10µM
COCCn1c(C)cc(C(=O)CSc2nc3ccccc3c(=O)n2Cc2ccco2)c1C	none
CSc1ccc(-c2nc3cccc(C)n3c2Nc2ccc3c(c2)OCO3)cc1	GLP-1R inv ag 10µM (no result: GLP-1R agonist)
CN1CCN(CCOC2Cc3ccccc3Sc3ccc(Cl)cc32)CC1 (centres undefined)	HEK293 tox inconclusive, PTHR1 agonist inconclusive, GLP-1R inv ag 8.9µM
CC(C)(C)N(Cc1ccccc1)C(=O)c1cc2ccccc2o1	GLP-1R inv ag 2.2µM
CCc1ccc(OCC(=O)NCCN(C)C)c(Br)c1	GLP-1R inv ag 10µM
Cc1ccc(/C=C/C(=O)N2CC(C)CC(C)C2)o1 (centres undefined)	HEK293 tox inconclusive, GLP-1R inv ag 10µM
COc1ccc(Nc2sc(C(=O)c3ccc(Cl)cc3)c(N)c2C(=O)Nc2ccccc2OC)cc1	none
CCc1cnc2c(c1SCC(=O)c1ccc(OC)cc1)c(=O)n(C)c(=O)n2C	none (no result: GLP-1R agonist)
CCc1cccc(-n2c(=O)c3cccnc3n2CC(=O)NCc2ccccc2)c1	GLP-1R inv ag inconclusive (no result: GLP-1R agonist)
O=C(NCC(c1ccco1)N1CCN(c2ccc(F)cc2)CC1)OCc1ccccc1 (centres undefined)	GLP-1R inv ag 3.55µM
CN(C)C(=S)Nc1nc2ccccc2s1	HEK293 tox inconclusive, GLP-1R inv ag 0.63µM
O=C1/C(=C\c2cccs2)CCC/C1=C/c1cccs1	none (no result: HEK293 tox, PTHR1 agonist, GLP-1R inv ag)
CCOc1ccc(N(CC)C(=O)CCc2nc(-c3ccccc3F)no2)cc1	GLP-1R inv ag inconclusive (no result: GLP-1R agonist)
NC(=S)N/N=C/c1cccc(/C=N/NC(N)=S)c1	none
CCn1c2ccccc2c2cc(CN3CCN(Cc4ccc(OC)c(OC)c4)CC3)ccc21	GLP-1R inv ag inconclusive (no result: GLP-1R agonist)
N#C/C(=C\c1ccc(-c2ccc(C(=O)O)cc2)o1)C(=O)Nc1ccccc1C(=O)O	none (no result: GLP-1R agonist)
CCOC(=O)/C(=N/Nc1ccc(Br)cc1)N1CC(C)OC(C)C1 (centres undefined)	GLP-1R inv ag 2.5µM
CCOc1ccc(OCCCC(=O)N(C)CC(=O)Nc2ccccc2Br)cc1	none
COc1ccc(NC(=O)CCC(=O)c2cccs2)cc1S(=O)(=O)Nc1ccc(Cl)cc1	HEK293 tox inconclusive, GLP-1R inv ag inconclusive
Cc1ccc2nc(N)[nH]c(=O)c2c1Sc1ccncc1	none (no result: HEK293 tox, PTHR1 agonist, GLP-1R inv ag)
CCOc1ccc(C(=O)Nc2nnc(SCC(=O)NCC3CCCO3)s2)cc1 (centres undefined)	GLP-1R inv ag 2µM
CCN(CCCNC(=O)CCc1nc(-c2ccc(C)cc2)no1)c1cccc(C)c1	GLP-1R inv ag 10µM
Cc1ccc(-n2c(C)cc(/C=N/NC(=O)CN(c3ccc(C)cc3C)S(C)(=O)=O)c2C)cc1	GLP-1R inv ag 10µM
CCOC(=O)Cc1csc(NC(=O)Nc2ccc(Cl)cc2)n1	GLP-1R inv ag 11µM
CC(CCc1ccccc1)NC(=O)Cc1ccc([N+](=O)[O-])cc1 (centres undefined)	none
COc1ccc(C)cc1NC(=O)C(CCSC)NS(=O)(=O)c1ccc2c(c1)oc(=O)n2C (centres undefined)	none (no result: GLP-1R agonist)
Cc1cc(Cl)cc(Br)c1OCCCNCC(C)O (centres undefined)	GLP-1R inv ag 4µM
COc1cccc(C(=O)NC2CC3CCCC(C2)N3CC(=O)Nc2ccccc2C(F)(F)F)c1 (centres undefined)	GLP-1R inv ag 2.24µM
N#C/C(=C(/O)COC(=O)CSc1ccc2ccccc2c1)c1nc2ccccc2[nH]1	HEK293 tox inconclusive, GLP-1R inv ag 7.94µM
